This passage reports Percent Effect results from ChEMBL document CHEMBL3988442, “University of Dundee, Small-Polar-MMV Screening Library” (2021).

Holding throughout (parameters): scale not given: direction of the effect not stated beside the values
The target of assay [1] is Protein translocase subunit SecA (Escherichia coli (strain K12)) (UniProt P10408). Nature of the assay: Assay to Identify E. coli SecA ATPase Inhibitors. Format: functional. Conditions: 30 µM.
The target in assay [2] is T1, Ubiquitin-activating enzyme e1, putative (Leishmania donovani (strain BPK282A1)) (UniProt E9BSI1).
T1 sequence (whole entry): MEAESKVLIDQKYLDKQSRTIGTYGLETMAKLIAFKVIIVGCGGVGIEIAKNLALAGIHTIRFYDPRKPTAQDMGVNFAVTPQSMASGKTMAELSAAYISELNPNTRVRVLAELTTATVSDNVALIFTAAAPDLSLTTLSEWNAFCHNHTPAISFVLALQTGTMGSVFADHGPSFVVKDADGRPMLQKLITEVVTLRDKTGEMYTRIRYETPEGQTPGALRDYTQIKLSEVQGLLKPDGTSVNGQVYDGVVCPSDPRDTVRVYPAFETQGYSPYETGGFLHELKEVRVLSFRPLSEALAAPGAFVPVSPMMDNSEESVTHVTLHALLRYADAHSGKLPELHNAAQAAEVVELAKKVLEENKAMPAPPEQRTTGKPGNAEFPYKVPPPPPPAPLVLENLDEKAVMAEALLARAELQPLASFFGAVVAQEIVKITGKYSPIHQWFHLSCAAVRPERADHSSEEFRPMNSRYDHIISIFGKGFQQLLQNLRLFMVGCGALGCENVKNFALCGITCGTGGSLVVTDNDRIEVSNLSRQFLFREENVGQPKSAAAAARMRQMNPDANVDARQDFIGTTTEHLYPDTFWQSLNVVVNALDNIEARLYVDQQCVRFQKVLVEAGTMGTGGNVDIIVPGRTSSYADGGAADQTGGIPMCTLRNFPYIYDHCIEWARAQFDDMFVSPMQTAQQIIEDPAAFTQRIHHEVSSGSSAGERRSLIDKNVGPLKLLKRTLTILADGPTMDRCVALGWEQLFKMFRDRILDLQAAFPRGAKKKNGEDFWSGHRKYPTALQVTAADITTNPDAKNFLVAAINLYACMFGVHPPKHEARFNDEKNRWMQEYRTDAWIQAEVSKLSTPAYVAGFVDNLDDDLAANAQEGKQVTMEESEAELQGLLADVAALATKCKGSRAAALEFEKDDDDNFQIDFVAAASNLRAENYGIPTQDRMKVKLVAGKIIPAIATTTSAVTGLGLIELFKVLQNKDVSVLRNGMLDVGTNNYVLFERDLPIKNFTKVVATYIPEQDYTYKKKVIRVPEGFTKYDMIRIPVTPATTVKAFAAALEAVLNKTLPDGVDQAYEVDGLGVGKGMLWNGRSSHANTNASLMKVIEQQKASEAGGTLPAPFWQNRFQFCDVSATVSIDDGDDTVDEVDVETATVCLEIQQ
Nature of the assay: Leishmania donovani Ubiquitin Activating Enzyme (LdE1). Particulars: 30 µM. Format: functional.

Assay [3] deals with T2, Aspartate--tRNA(Asp/Asn) ligase (Mycobacterium tuberculosis (strain ATCC 25618 / H37Rv)) (UniProt P9WFW3).
T2 sequence (whole entry): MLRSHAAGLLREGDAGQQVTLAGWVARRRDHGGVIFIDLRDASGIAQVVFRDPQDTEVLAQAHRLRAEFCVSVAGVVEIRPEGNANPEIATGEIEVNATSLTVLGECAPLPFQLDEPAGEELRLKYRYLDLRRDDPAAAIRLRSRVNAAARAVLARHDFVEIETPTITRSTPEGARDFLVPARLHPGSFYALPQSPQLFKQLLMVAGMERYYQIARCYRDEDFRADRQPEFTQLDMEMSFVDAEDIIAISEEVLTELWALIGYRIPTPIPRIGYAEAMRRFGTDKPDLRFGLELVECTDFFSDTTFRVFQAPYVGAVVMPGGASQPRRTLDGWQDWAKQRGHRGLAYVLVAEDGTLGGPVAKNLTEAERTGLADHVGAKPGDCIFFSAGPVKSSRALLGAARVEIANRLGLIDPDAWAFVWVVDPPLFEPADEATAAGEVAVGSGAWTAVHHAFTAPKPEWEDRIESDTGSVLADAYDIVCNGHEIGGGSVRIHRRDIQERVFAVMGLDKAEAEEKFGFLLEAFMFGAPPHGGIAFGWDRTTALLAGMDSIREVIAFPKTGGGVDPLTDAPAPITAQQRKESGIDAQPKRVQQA
Nature of the assay: Assay for Asp RNA synthetase-1 from Mycobacterium tuberculosis. Format: functional. Particulars: 30 µM.

For assay [4], the target named is AMP-activated protein kinase, AMPK (Homo sapiens) (UniProt P54646+O43741+P54619+Q9UGJ0+Q9Y478+Q13131+Q9UGI9). Nature of the assay: AMP-dependent Kinase enzyme assay. An in vitro enzyme assay that detects ADP turnover that is directly proportional to AMPK activity. This uses naive AMPK that is activated during the assay with MK-8722. Format: functional. Particulars: 30 µM.

Assay [5] deals with Sialic acid-binding Ig-like lectin 9 (Homo sapiens) (UniProt Q9Y336). Put plainly: Hs-Siglec9 ALPHAscreen SOP 20170721. Particulars: 10 µM. A general note: Alpha assays give light when donor and acceptor beads are brought close together.
Sialic acid-binding Ig-like lectin 9 (Homo sapiens), sequence (Q9Y336 whole entry): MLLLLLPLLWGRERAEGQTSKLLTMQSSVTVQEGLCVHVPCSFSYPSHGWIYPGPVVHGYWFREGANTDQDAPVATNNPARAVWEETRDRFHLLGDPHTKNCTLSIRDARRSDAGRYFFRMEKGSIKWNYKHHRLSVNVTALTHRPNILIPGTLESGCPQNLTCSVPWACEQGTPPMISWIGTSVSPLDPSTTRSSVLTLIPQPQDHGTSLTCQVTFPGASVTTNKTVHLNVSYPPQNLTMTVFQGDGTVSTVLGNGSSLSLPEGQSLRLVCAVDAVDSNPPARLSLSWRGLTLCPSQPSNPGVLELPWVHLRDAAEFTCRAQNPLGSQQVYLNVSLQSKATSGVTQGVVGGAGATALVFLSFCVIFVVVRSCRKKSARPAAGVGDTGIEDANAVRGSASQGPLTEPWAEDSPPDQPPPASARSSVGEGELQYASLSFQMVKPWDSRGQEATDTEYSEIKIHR
For assay [6], the system named is Trypanosoma cruzi. Nature of the assay: Trypanosoma cruzi phosphomannomutase and mannose-1-phosphate guanylyltransferase assay. Format: functional. Conditions: 10 µM.
Assay [7] has as its target T3, Arginase-2, mitochondrial (Homo sapiens) (UniProt P78540).
T3 sequence (whole entry): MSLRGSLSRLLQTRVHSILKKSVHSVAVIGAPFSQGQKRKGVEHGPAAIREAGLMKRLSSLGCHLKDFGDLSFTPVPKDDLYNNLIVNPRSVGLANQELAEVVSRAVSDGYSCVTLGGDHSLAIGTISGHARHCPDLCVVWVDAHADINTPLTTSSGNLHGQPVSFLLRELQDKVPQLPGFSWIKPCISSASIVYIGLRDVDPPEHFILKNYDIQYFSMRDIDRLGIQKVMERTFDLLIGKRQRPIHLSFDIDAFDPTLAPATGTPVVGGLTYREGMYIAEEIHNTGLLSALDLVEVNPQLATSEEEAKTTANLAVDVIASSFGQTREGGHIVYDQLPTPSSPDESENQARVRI
Put plainly: in vitro enzyme assay to detect the production of urea directly proportional to the activity of Arginase II. Further: in the data most compounds retested in dose-response had high values. Format: functional. Particulars: 33.3 µM.

The target in assay [8] is T4, Proteasome subunit beta (Trypanosoma cruzi) (UniProt O96673).
T4 sequence (whole entry): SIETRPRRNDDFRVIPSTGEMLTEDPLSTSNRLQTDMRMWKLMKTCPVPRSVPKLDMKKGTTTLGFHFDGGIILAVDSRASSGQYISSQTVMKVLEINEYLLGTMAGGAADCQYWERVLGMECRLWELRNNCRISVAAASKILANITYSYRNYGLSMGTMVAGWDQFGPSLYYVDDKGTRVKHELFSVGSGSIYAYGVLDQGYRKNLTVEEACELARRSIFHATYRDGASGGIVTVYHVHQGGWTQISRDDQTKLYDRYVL
Put plainly: Trypanosoma cruzi proteasome chymotrypsin-like activity (TcProtChymo) assay. Further: in the data most compounds retested in dose-response had high values. Format: functional. Particulars: 9.37 µM.

The species named for assay [9] is Homo sapiens. Put plainly: To identify inhibition of the IFN signalling (Jak-Stat) pathway via expression of an eGFP reporter gene under the control of an IFN-stimulated response element (ISRE) containing MxA promoter. Conditions: 30 µM. Format: functional. (In general: In a reporter assay the amount or activity of a reporter protein is the signal.)
Assay [10] deals with Shiga toxin 2 (Escherichia coli O157:H7) (UniProt P09385+P09386). Nature of the assay: E. coli 0.157:H7 Shiga Toxin SOP - stx2 screening assay. Format: functional. Particulars: 30 µM.
In assay [11] the target is T5, Tyrosyl-tRNA synthetase, putative (Trypanosoma cruzi (strain CL Brener)) (UniProt Q4DSP6).
T5 sequence (whole entry): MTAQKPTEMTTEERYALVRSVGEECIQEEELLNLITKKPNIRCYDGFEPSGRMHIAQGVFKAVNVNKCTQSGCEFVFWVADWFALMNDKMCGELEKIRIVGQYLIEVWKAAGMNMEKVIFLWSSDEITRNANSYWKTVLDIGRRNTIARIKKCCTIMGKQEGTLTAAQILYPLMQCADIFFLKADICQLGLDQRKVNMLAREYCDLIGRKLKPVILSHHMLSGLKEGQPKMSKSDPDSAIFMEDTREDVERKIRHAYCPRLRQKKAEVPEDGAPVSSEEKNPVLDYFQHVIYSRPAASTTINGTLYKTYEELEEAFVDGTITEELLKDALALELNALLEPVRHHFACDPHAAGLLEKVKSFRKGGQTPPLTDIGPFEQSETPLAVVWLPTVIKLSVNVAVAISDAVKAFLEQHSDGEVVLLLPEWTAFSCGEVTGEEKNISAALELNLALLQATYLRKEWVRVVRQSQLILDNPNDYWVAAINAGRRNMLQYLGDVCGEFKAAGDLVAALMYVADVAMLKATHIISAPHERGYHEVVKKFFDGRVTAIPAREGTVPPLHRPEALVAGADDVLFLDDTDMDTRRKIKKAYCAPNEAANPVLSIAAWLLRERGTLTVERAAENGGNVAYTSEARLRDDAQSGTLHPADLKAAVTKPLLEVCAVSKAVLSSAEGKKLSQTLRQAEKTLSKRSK
Put plainly: Trypanosoma cruzi tyrosyl tRNA synthetase (TcYRS) _High Tyrosine SOP. Further: in the data most compounds retested in dose-response had high values. Format: functional. Conditions: 30 µM.

Assay [12] addresses T5, Tyrosyl-tRNA synthetase, putative (Trypanosoma cruzi (strain CL Brener)). Put plainly: Trypanosoma cruzi tyrosyl tRNA synthetase (TcYRS) SOP. Format: functional. Conditions: 30 µM.
Assay [13] has as its target Chromo domain-containing protein 1 (Saccharomyces cerevisiae (strain ATCC 204508 / S288c) (Baker's yeast)) (UniProt P32657). Put plainly: ScCHD-1 Enzyme Inhibition Assay. Further: in the data most compounds retested in dose-response had high values. Format: functional. Particulars: 30 µM.

The structures appear in SMILES notation. For some assays here: Measured potencies and affinities stand elsewhere.

Chromo domain-containing protein 1 (Saccharomyces cerevisiae (strain ATCC 204508 / S288c) (Baker's yeast)), sequence (P32657 whole entry, the tested form may be a part): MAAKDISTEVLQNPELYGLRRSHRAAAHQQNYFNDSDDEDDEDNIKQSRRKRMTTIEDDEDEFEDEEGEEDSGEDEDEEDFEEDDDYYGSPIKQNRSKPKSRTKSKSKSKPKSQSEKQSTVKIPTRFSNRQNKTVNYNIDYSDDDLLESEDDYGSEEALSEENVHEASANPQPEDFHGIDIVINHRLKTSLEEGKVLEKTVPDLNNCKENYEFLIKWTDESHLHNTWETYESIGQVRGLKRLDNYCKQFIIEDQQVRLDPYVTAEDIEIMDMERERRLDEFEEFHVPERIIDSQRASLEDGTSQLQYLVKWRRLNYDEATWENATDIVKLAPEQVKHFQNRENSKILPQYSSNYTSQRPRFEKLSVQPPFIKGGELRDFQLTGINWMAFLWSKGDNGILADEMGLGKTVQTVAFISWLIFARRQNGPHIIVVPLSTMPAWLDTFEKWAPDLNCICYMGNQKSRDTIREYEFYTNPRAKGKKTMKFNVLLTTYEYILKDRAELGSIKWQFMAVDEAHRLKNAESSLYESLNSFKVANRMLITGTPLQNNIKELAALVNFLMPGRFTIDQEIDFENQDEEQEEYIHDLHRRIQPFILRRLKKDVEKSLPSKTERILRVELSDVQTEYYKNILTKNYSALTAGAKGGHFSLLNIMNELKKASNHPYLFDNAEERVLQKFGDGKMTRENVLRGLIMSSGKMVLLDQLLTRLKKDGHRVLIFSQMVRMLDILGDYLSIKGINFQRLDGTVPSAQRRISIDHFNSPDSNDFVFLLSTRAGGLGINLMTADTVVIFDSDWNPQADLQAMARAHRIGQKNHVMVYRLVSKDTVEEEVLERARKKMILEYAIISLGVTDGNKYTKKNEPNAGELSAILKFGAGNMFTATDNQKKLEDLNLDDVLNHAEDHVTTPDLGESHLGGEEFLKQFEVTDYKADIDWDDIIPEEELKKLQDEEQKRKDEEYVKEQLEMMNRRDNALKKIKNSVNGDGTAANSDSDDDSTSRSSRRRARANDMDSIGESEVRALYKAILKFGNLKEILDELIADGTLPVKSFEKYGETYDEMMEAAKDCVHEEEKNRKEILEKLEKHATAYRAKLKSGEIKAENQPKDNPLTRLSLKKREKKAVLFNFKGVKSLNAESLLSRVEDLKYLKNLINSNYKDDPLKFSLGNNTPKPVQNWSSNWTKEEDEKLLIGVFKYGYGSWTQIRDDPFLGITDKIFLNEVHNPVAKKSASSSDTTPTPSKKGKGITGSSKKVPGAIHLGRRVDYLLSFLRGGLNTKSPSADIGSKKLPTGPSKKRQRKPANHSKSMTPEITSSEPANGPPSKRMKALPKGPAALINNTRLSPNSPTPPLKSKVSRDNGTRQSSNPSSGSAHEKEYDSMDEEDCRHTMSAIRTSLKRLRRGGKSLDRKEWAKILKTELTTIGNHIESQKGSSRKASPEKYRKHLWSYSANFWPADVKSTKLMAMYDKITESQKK
Protein translocase subunit SecA (Escherichia coli (strain K12)), sequence (P10408 whole entry): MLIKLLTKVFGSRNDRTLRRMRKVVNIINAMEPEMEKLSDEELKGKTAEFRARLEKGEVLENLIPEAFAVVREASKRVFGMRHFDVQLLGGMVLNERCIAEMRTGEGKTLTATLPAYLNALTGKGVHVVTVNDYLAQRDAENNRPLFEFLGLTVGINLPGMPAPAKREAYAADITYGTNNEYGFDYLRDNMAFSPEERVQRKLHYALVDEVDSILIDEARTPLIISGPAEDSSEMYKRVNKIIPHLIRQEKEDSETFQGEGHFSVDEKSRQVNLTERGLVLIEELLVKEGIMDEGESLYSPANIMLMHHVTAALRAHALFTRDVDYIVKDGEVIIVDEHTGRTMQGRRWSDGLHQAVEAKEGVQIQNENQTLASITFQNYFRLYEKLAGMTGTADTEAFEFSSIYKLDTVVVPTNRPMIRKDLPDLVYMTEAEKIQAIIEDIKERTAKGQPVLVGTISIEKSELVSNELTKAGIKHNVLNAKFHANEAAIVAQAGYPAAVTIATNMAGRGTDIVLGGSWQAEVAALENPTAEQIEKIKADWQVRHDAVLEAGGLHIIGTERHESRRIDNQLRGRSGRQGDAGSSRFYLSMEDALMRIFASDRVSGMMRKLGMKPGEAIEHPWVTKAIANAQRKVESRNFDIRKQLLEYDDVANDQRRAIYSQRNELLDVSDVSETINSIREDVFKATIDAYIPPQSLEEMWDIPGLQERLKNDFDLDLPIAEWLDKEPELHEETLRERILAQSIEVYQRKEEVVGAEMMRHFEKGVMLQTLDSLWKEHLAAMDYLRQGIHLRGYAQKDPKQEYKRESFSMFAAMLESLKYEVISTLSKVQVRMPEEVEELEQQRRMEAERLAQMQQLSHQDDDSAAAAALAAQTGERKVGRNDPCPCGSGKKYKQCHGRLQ

On to `Fc1cnc(N2CCO[C@H]3CN(CC4CCCC4)C[C@H]32)nc1`, for which the Percent Effect in assay [1] is -2.09%; in assay [2] it was 21.3%; in assay [3], -4.57%; in assay [4] it was -6.38%; in assay [5], -0.399%; in assay [6], 3.48%. In addition, the Percent Effect in assay [7] is -60%; in assay [8], 3.93%; in assay [9] it was -7.5%; in [10], -12.1%; in [11], 3.12%; in assay [12], 2.5%. Moreover, in assay [13], the Percent Effect is -13.4%.
As for `Cc1nc(C2(NCC(=O)NC(=O)NCc3cccs3)CCCCC2)no1`, the Percent Effect in [1] was -4.13%; in assay [2] it was 15.8%; in assay [3], -4.16%; in assay [4], -2.76%; in [5] it was -3.65%; in assay [6], 2.82%. In addition, the Percent Effect in assay [7] was -3.55%; in assay [8], -0.479%; in assay [9], 7.32%; in [10], 5.13%; in assay [11], 2.13%; in assay [12], 15.6%. Moreover, in [13], the Percent Effect is -4.77%.
For the compound `CO[C@@H]1CC[C@H]2[C@H]1OCCN2CC1CCOCC1`, the Percent Effect in [1] was -7.48%; in assay [2], 13.5%; in assay [3], -1.82%; in assay [4], -2.63%; in assay [5], 10.8%; in assay [6] it was 3.91%. For the same compound, the Percent Effect was 3.33% in assay [7]; 8.88% in [8]; 1.72% in assay [9]; 9.96% in assay [10]; 4.95% in assay [11]; 13.4% in assay [12]. The Percent Effect in assay [13] was -4.03%.
Consider `CCN(CCc1ccccc1)Cn1nc(C)c2c(C)onc2c1=O`, for which the Percent Effect is -5.66% in [1]; -8.11% in [2]; 5.17% in assay [3]; -13.6% in assay [4]; 25.2% in assay [5]; 3.68% in assay [6]. In addition, the Percent Effect in assay [7] is -3.21%; in assay [8], 7.75%; in assay [9], 5.78%; in assay [10], 16%; in assay [11], 9.36%; in assay [12], 23.5%. The Percent Effect in [13] was -14.1%.
For the compound `CCS(=O)(=O)NC[C@]12COC[C@H]1CN(Cc1cc(C)on1)C2`, the Percent Effect was -3.29% in assay [1]; 0% in assay [2]; -3.83% in [3]; 4.08% in [4]; 3.76% in [5]; -0.684% in [6]. Besides, the Percent Effect in [7] was 4.14%; in [8] it was 20.9%; in assay [9], -25%; in assay [10] it was 1.54%; in assay [11], 5.41%; in assay [12], 12.8%. Moreover, the Percent Effect in [13] is -1.96%.
